Assay results: PubChem BioAssay (NCI)
About 83,000 compounds went through this panel and 20% of them were active in at least one assay; those are over-represented in the sample as a whole.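 The test compound was applied at a single concentration to cells in 96-well plates for 48 hours, and percent growth was recorded.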 Unmarked numbers belong to inactive results. Activity calls are given as the source filed them. How the source made its calls: active means growth percent below 10; inactive means the rest.

What was measured:
Experiment in all cases: NCI-60 one-dose screen, 48 h (100 = growth as untreated, 0 = no growth, -100 = all killed)
Settings in all cases: 10 µM unless noted
SR leukemia = test system: SR leukemia
RPMI-8226 leukemia = test system: RPMI-8226 leukemia
OVCAR-8 ovarian = test system: OVCAR-8 ovarian
OVCAR-5 ovarian = test system: OVCAR-5 ovarian
OVCAR-4 ovarian = test system: OVCAR-4 ovarian
SK-OV-3 ovarian = test system: SK-OV-3 ovarian
IGROV1 ovarian = test system: IGROV1 ovarian
OVCAR-3 ovarian = test system: OVCAR-3 ovarian
HS 578T breast = test system: HS 578T breast
NCI/ADR-RES ovarian = test system: NCI/ADR-RES ovarian

Row | SMILES | growth (SR leukemia) | growth (RPMI-8226 leukemia) | growth (OVCAR-8 ovarian) | growth (OVCAR-5 ovarian) | growth (OVCAR-4 ovarian) | growth (SK-OV-3 ovarian) | growth (IGROV1 ovarian) | growth (OVCAR-3 ovarian) | growth (HS 578T breast) | growth (NCI/ADR-RES ovarian)
1 | CCN(CC)CCCC(C)NCc1ccccc1 (stereo not given) | 111% | 107% | 93.7% | 97.6% | 105% | 118% | 95.6% | 104% | 115% | 106%
2 | CCCCOC(=O)c1ccc(NC(=O)C(C)N2CCOCC2)cc1 (stereo not given) | 98.1% | 88.1% | 95.6% | 112% | 124% | 109% | 103% | 102% | 99% | 101%
3 | O=C(NC1CCOCC1)c1ccc2c(c1)CN(c1ncc(Cc3cccc(-n4cccn4)c3)s1)CC2 | 56.2% | 38.3% | 76.6% | 95.1% | 62.1% | 78.6% | 89.8% | 78.4% | 96% | 63.5%
4 | c1ccc2[nH]c(SSc3nc4ncncc4[nH]3)nc2c1 | 32.8% | 14.6% | 23% | 44.6% | 33.9% | 24.1% | 43.5% | 22.9% | 59.7% | 26.2%
5 | CCOC(=O)c1ccc(NC(=O)CCCN(CC)CC)cc1 | 92.8% | 97.8% | 102% | 106% | 111% | 109% | 107% | 105% | 119% | 99%
6 | COc1cc(/C=C2\C=C(c3ccccc3)N(CCc3ccccc3)C2=O)cc(OC)c1OC | 85.5% | 83.3% | 38.5% | 105% | 33.4% | 62.9% | 83.1% | 87.7% | 23.2% | 66.8%
7 | COc1ccc2cc(-c3ccc(C(=O)NN)c(C)n3)ccc2c1 | 78.4% | 101% | 102% | 91.6% | 90.8% | 95.7% | 101% | 91.9% | 99.4% | 105%
8 | O=C1c2ccccc2C(=O)c2cc(Cn3cc[n+](Cc4ccc5ccccc5c4)c3)ccc21 | 73.7% | 17.2% | 89.5% | 84.6% | 58.7% | 105% | 29.6% | 40.8% | 92.6% | 104%
9 | Nc1c(C(=O)c2ccc(Cl)s2)sc2nc3c(cc12)CCCC3 | 97.3% | 90.9% | 105% | 137% | 112% | 90.8% | 104% | 106% | 111% | 101%
10 | CN(CCC(=O)/C(=C\c1ccccc1)c1ccc(Cl)cc1)Cc1ccccc1 | -1.56% (active) | -11.3% (active) | 11.8% | 25.2% | 89.7% | 120% | 14.4% | 1.15% (active) | 28.9% | 24%
11 | Cc1cc(-c2ccccc2)cc(SC#N)[n+]1[O-] | 8.25% (active) | 19.2% | 31.7% | 75.4% | 41.2% | 45.1% | 35.3% | 39.6% | 80.1% | 19.7%
12 | CC1=NN(c2cccc(Cl)c2)C(=O)/C1=C\c1cn(CC(O)CN2CCCCC2)c2ccccc12 (stereo not given) | -8.32% (active) | 34.8% | 76.6% | 83.9% | 75.9% | 94.6% | 49.8% | 57.7% | 91.1% | 75.3%
13 | CSc1ncc(C)c(Nc2ccc(Cl)cc2)n1 | 89.9% | 102% | 104% | 112% | 99.8% | 126% | 85.8% | 111% | 94.9% | 98.1%
14 | COc1cc(-c2ccc(N=Nc3c(O)c(C(=O)Nc4ccccc4OC)cc4ccccc34)c(OC)c2)ccc1N=Nc1c(O)c(C(=O)Nc2ccccc2OC)cc2ccccc12 | 41.8% | 97.2% | 99.3% | 99.6% | 98.9% | 103% | 88.3% | 99.3% | 84.8% | 96.4%
15 | CCCCCCCCN(CCCCCCCC)C(=N)c1ccnc2ccccc12 | -56.6% (active) | -47.7% (active) | -66.1% (active) | -57.2% (active) | -67.1% (active) | -27.8% (active) | -66.5% (active) | -93% (active) | -32% (active) | -72.5% (active)
16 | CCN(CC)CCCNC(=O)c1ccc(N)cc1 | 86.6% | 105% | 106% | 97.1% | 114% | 112% | 100% | 111% | 99.2% | 102%
17 | CCCCCCNCc1cc(C(C)(C)C)cc(CNCCCCCC)c1O | -52% (active) | -29.8% (active) | -80.2% (active) | -69.9% (active) | -94.8% (active) | -90.5% (active) | -77.5% (active) | -86.6% (active) | -22.1% (active) | -87.6% (active)
18 | O=C(CCCCCCCn1cc(-c2cccnc2)nn1)Nc1ccccc1-c1ccccc1 | 49.2% | 30.5% | 20% | 62.6% | 41.7% | 61.7% | 28.3% | 48.8% | 66.4% | 24.1%
19 | O=[N+]([O-])c1ccc2[nH]cc(-c3c4ccsc4cc4[nH]c5ccc([N+](=O)[O-])cc5c34)c2c1 | 10.2% | 9.85% (active) | 7.43% (active) | 10.9% | 35.1% | 15.1% | 21.9% | -21.3% (active) | 26.6% | -14.1% (active)
20 | CCc1nc2ccccc2[nH]1 | 100% | 98.9% | 101% | 110% | 112% | 105% | 130% | 119% | 94.3% | 111%
